Compound activity: PubChem BioAssay, Broad Institute
Only some compounds are listed: those with a hit (about 1.2% of all), similar ones and a draw of the others.
TcdB inh: blocks C. difficile toxin B glycohydrolase activity | hit rate 0.24% among 350,000 | AID 652162 | TcdB glycohydrolase enzymatic assay, plate reader | inhibition, % at 9.99 µM | P18177; in the data active = inhibition above about 10%
PrP UTR inh: suppresses PrP 5' UTR mRNA reporter expression. cell-based PrP 5' UTR mRNA reporter, plate reader. inhibition, % (test concentration not listed). hit rate 0.35% among 340,000; in the data active = inhibition above about 52%
Yp Topo-I inh: inhibitors of Yersinia pestis topoisomerase I. activity, % at 10 µM. Y. pestis Topo-I cleavage product accumulation, plate reader. hit rate 0.064% among 360,000; in the data active = activity above about 50%, passing the limit was not always enough; inconclusive = no clear call, values can overlap the other calls
FadD28 binding: blocks FadD28 binding to the bisubstrate probe; fluorescence polarization; inhibition, % at 12.5 µM; hit rate 0.22% among 360,000; in the data active = inhibition above about 8.5%, passing the limit was not always enough; inconclusive = no clear call, values can overlap the other calls
Mtb BioA inh: blocks M. tuberculosis BioA enzyme activity | hit rate 0.096% among 360,000 | AID 602481 | purified M. tuberculosis BioA enzyme, plate reader | inhibition, % at 9.99 µM; in the data active = inhibition above about 40%; inconclusive = no clear call, values can overlap the other calls
PfHsp40 yeast: rescue of PfHsp40-mediated yeast toxicity. S. cerevisiae expressing PfHsp40, growth rescue, ATP luminescence. growth rescue, % at 12.5 µM. hit rate 0.68% among 340,000. AID 504582; in the data active = growth rescue above about 28%, passing the limit was not always enough; inconclusive = no clear call, values can overlap the other calls;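 also: yeast W303a lacking pdr1 and pdr3 grown in galactose medium; growth measured after three days at 30 °C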
A number is an active result; n = inactive; u = inconclusive; x = not tested or not shown.

SMILES	TcdB inh	PrP UTR inh	Yp Topo-I inh	FadD28 binding	Mtb BioA inh	PfHsp40 yeast
C[C@@H]1CN([C@H](C)CO)S(=O)(=O)c2ccc(C3=CCCCC3)cc2O[C@@H]1CN(C)S(=O)(=O)c1cn(C)cn1	n	x	x	x	n	x
O=C(C[C@H]1CC[C@@H]2[C@H](COC[C@@H](O)CN2S(=O)(=O)c2cccc(F)c2)O1)Nc1ccc(-c2ccccc2)cc1	n	x	x	x	n	x
CCOc1cc(/C=N/n2cnnc2)ccc1O	17	n	n	n	n	n
Cc1noc(C)c1S(=O)(=O)Nc1ccc2c(c1)CC(=O)N([C@@H](C)CO)C[C@H](C)[C@H](CN(C)S(=O)(=O)c1ccc(F)cc1)O2	n	x	x	x	n	x
C[C@H]1CN([C@@H](C)CO)C(=O)Cc2cc(NS(=O)(=O)c3ccccc3)ccc2O[C@@H]1CN(C)Cc1ccc(-c2ccccc2)cc1	n	x	x	x	n	x
O=C(Nc1ccc(F)cc1)N[C@H]1CC[C@@H](CCn2cc(C3(O)CCCC3)nn2)O[C@@H]1CO	n	x	x	x	n	x
O=C(C[n+]1cc(-c2ccc(Cl)c(Cl)c2)n2c1CCC2)N1c2ccccc2Sc2ccccc21	x	n	n	n	x	n
COC(=O)C[C@H]1CC[C@@H]2[C@H](COc3ccc(NS(=O)(=O)c4ccc(F)cc4)cc3C(=O)N2C)O1	n	x	x	x	n	x
CC(C)C(=O)NC(c1ccco1)c1ccc2cccnc2c1O (stereo not given)	x	n	n	n	n	297
OCC[C@@H]1C[C@@H](O)[C@H](O)[C@@]2(Cc3ccccc3CO2)O1	n	n	n	n	n	46
COc1cccc(/C=C2/SC(=S)N(CC(=O)NNC(=O)c3ccccc3O)C2=O)c1	n	n	n	n	x	155
O=c1[nH]c(-c2ccccn2)nc(C(F)(F)F)c1Br	n	n	n	n	x	133
CSCCC1NC(=O)N(CC(=O)N2CCc3ccccc3C2)C1=O (stereo not given)	n	n	n	n	n	49.9
Nc1nc(Nc2ccccc2)n[nH]1	13	n	n	n	n	n
O=C(NCCO)C(=O)c1c(-c2ccc(Cl)cc2)cc2ccccn12	n	n	n	n	x	n
CCNC(=O)C[C@@H]1CC[C@H]2[C@@H](COc3ccc(NS(C)(=O)=O)cc3C(=O)N2C)O1	n	x	x	x	n	x
C[C@@H]1CCCCCCCCC(=O)OCCN[C@H](C)CCCCCCCCC(=O)OCCN[C@H](C)CCCCCCCCC(=O)OCCN1	x	n	n	n	n	41
Cc1ccc(C(=O)O)cc1NC(=S)NC(=O)c1ccc(-c2ccccc2)cc1	n	n	n	n	n	113
CCOc1ccccc1NC(=O)CC1Nc2ccccc2NC1=O (stereo not given)	x	n	n	n	n	n
COc1cccc(Oc2ccc3nnc(C(F)(F)F)n3n2)c1	11	n	n	n	x	n
O=C(/C=C/Nc1ccccc1)c1ccc(Cl)cc1Cl	n	n	n	n	n	n
OC1=C(O)c2nc3cc(F)ccc3nc21	n	n	n	n	n	n
COc1ccc(NC(=S)NCCC(c2ccccc2)c2ccccc2)c(OC)c1	x	n	n	n	n	38.9
O=C(C1CCCC1)N1CC[C@@H]2[C@@H](CO)Nc3ccc(Br)cc3[C@@H]21	n	x	x	x	x	x
CCOc1ccc(C2C(C(=O)c3ccc(C)o3)=C(O)C(=O)N2c2cc(C)on2)cc1OC (stereo not given)	n	n	n	n	n	n
SMILES	TcdB inh	PrP UTR inh	Yp Topo-I inh	FadD28 binding	Mtb BioA inh	PfHsp40 yeast
O=C1C=CC(=O)N1c1ccc2ccccc2c1	n	n	n	n	n	766.4
O=C1c2ccccc2CCCC12N=NCC2c1cccc2ccccc12 (stereo not given)	x	n	n	n	n	109
O=c1cc(Nc2ccc3c(c2)OCCO3)[nH]c(=O)n1C1CCCCC1	n	n	n	15	n	n
C[C@@H]1CN([C@H](C)CO)C(=O)c2cc(NC(=O)Cc3ccccc3)ccc2O[C@@H](C)CCCCO[C@@H]1CN(C)C	n	x	x	x	n	x
O=C(C[C@H]1C=C[C@@H](NC(=O)CN2CCOCC2)[C@@H](CO)O1)NCc1cccc(F)c1	n	x	x	x	n	x
Cc1cccc(-c2nnc3n2N=C(c2ccccc2)CS3)c1	x	n	n	n	n	n
COc1ccc2c(c1)[C@H]1[C@H](CO2)[C@H](c2ccccc2)[C@]2(C)C(=O)Nc3ccc(Cl)cc3C(=O)N12	n	n	n	n	n	267.6
Nc1cc2c3ccccc3ccc2c2ccccc12	n	n	n	n	x	249
Cc1noc(C)c1NC(=O)Nc1cccc2c1O[C@@H](CN(C)Cc1ccc(C(=O)Nc3ccccc3N)cc1)[C@@H](C)CN([C@H](C)CO)C2=O	n	x	x	x	x	x
Cc1cccc(Oc2ncnc(N)c2[N+](=O)[O-])c1C	n	n	n	n	n	n
COc1ccccc1NCC(=O)c1ccc(Cl)cc1	n	n	98	n	x	n
Cc1noc(C)c1NC(=O)Nc1ccc2c(c1)C(=O)N([C@H](C)CO)C[C@@H](C)[C@H](CN(C)Cc1ccncc1)OCCCC[C@H](C)O2	n	x	x	x	n	x
O=C(COC(=O)c1ccc(Cl)nc1)Nc1cc(S(=O)(=O)N2CCCCC2)ccc1Cl	n	n	n	n	n	173
O=[N+]([O-])c1ccccc1/C=C/c1ccncc1	n	x	x	x	n	x
Cc1cccc(OCC(=O)NCc2ccccc2)c1	n	n	n	n	n	n
COc1ccc(NC(=O)Cn2nnc(-c3ccccc3NC(=O)c3cccs3)n2)cc1	x	n	n	n	n	65
O=C1CCN(Cc2ccccc2)S(=O)(=O)c2ccccc21	n	n	n	n	n	n
S=C(N/N=C/c1ccc2ncccc2c1)Nc1cccnc1	n	n	n	n	x	n
O=C(COC(=O)c1ccccc1SCC(=O)N1CCCC1)NC1CCCCC1	n	n	n	n	n	n
CC1=NN(c2nc(-c3ccc(F)cc3)cs2)C(=O)C1	x	n	n	18	n	n
CCOC(=O)c1c(NC(=O)c2ccccc2C(=O)O)sc2c1CCCC2	n	n	n	n	n	n
Cc1ccc(C)c2nc(Cl)c(C3NC(=O)c4ccccc4N3)cc12 (stereo not given)	10	n	n	n	x	n
CCCCCCCCCCCCCCC(O)C[N+](C)(CCO)CCO (stereo not given)	n	n	n	16.8	x	n
Cc1ccc(S(=O)(=O)Nc2ccc3c(c2)C(=O)N([C@H](C)CO)C[C@@H](C)[C@H](CN(C)C(=O)Nc2ccc4c(c2)OCO4)OCCCC[C@H](C)O3)cc1	n	x	x	x	x	x
CCCCN1CC(COCc2ccccc2)Oc2cccc(F)c2S1(=O)=O (stereo not given)	n	n	59	n	n	n
O=C(COC(=O)c1ccc([N+](=O)[O-])o1)NCc1ccccc1	n	n	n	n	x	n
Cc1ccc(NC(=O)Nc2ccc3c(c2)C(=O)N(C)[C@H]2CC[C@H](CC(=O)O)O[C@@H]2CO3)cc1	n	x	x	x	n	x
CCCCCCCCN1[C@@H](CC(=O)OCC)c2cc(C(F)(F)F)ccc2S1(=O)=O	n	n	70	n	n	n
